{
  "source": "PubChem BioAssay (NCI)",
  "note": "This is part of a sample that, as a whole, favours compounds with a hit. Of some 79,000 tested, about 15% had one in any assay. Active and inactive are the calls of the source. Cut-off read from the data, not from the text of the source: active = growth inhibition above about 70%; inactive = the rest.",
  "data": [
    {"assay": "NCI Yeast Anticancer Drug Screen. Data for the rad50 strain (AID 155);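 note: 0% = growth of vehicle-only cultures of the same strain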", "details": "S. cerevisiae rad50 strain growth inhibition; at 50.0 µM; active compounds read high", "method_in_brief": "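Inhibition values express reduced yeast growth in compound-treated cultures relative to vehicle-treated controls.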", "values": [
      {"smiles": "CCOC(=O)c1ccc2nc(-c3ccc(S(=O)(=O)F)cc3)cc(Cl)c2c1", "growth inhibition": "12% (inactive)"},
      {"smiles": "CN1CCN(c2ccc(Cl)cc2)CC1", "growth inhibition": "-5.85% (inactive)"},
      {"smiles": "CCCOP(=O)(CCl)OCCC", "growth inhibition": "-7.8% (inactive)"},
      {"smiles": "CC(Cc1ccccc1)N(C)CC1C(=O)C2CCC1C2", "note": "(stereo not drawn)", "growth inhibition": "10.5% (inactive)"},
      {"smiles": "Cc1ccc(-n2c(=S)[nH]c3ccccc3c2=O)cc1F", "growth inhibition": "-23.9% (inactive)"},
      {"smiles": "N#CC(C#N)=Cc1ccc(F)cc1", "growth inhibition": "-6.85% (inactive)"},
      {"smiles": "C[N+](C)(C)CC1CCCC(C[N+](C)(C)C)C1=NO", "note": "(stereo not drawn)", "growth inhibition": "24.9% (inactive)"},
      {"smiles": "COc1ccccc1NC1=NCCS1", "growth inhibition": "20.9% (inactive)"},
      {"smiles": "COc1ccc(-n2c(=S)[nH]c3ccccc3c2=O)cc1", "growth inhibition": "-10.5% (inactive)"},
      {"smiles": "Clc1cccc(NC2=NCCS2)c1", "growth inhibition": "-7.35% (inactive)"},
      {"smiles": "O=C1C(Cl)=C(Cl)C1(Cl)Cl", "growth inhibition": "-3.5% (inactive)"},
      {"smiles": "CC(C)=CC1CC(=[N+]=[N-])C(=O)C1(C)C", "note": "(stereo not drawn)", "growth inhibition": "33.5% (inactive)"},
      {"smiles": "CN1C2c3ccccc3C3C4c5ccccc5C(C31)C(C2[N+](=O)[O-])N4C", "note": "(stereo not drawn)", "growth inhibition": "-12.8% (inactive)"},
      {"smiles": "CNCCc1ccc(O)c(O)c1", "growth inhibition": "-1.6% (inactive)"},
      {"smiles": "NC(=O)NNc1ccc([N+](=O)[O-])cc1[N+](=O)[O-]", "growth inhibition": "12.1% (inactive)"},
      {"smiles": "CC1NCCc2cc(O)c(O)cc21", "note": "(stereo not drawn)", "growth inhibition": "4.35% (inactive)"},
      {"smiles": "COc1cccc(N=C(N)N[N+](=O)[O-])c1", "growth inhibition": "-13.2% (inactive)"},
      {"smiles": "C[N+]1([O-])C2CCC1CC(OC(=O)C(O)c1ccccc1)C2", "note": "(stereo not drawn)", "growth inhibition": "1.45% (inactive)"},
      {"smiles": "CC(C)NCCc1c[nH]c2ccccc12", "growth inhibition": "3% (inactive)"},
      {"smiles": "CC(C)OP(=O)(NC(=S)c1ccccc1)OC(C)C", "growth inhibition": "19.1% (inactive)"},
      {"smiles": "O=C(CBr)OCCCS(=O)(=O)O", "growth inhibition": "-24.9% (inactive)"},
      {"smiles": "CC(Br)C(N)=O", "note": "(stereo not drawn)", "growth inhibition": "-14.4% (inactive)"},
      {"smiles": "C=CCN1CC2CN=NC2(C#N)C1", "note": "(stereo not drawn)", "growth inhibition": "-10.8% (inactive)"},
      {"smiles": "O=C(/C=C/c1ccccc1)NCCc1cnc[nH]1", "growth inhibition": "0.65% (inactive)"},
      {"smiles": "C1CC[N+]2=C(C1)OCCC2", "growth inhibition": "12.1% (inactive)"},
      {"smiles": "c1ccc2c(c1)O[As](O[As]1Oc3ccccc3O1)O2", "growth inhibition": "-4.2% (inactive)"},
      {"smiles": "O=C(CBr)OCS(=O)(=O)O", "growth inhibition": "-15.2% (inactive)"},
      {"smiles": "NC(=NC1CCCCCCCCCCC1)N[N+](=O)[O-]", "growth inhibition": "36.1% (inactive)"},
      {"smiles": "O=C(CCN1CC=C(c2ccccc2)CC1)NCc1ccccc1", "growth inhibition": "5% (inactive)"},
      {"smiles": "COc1ccc(C(=O)OC2CC3CCC(C2)N3)cc1OC", "note": "(stereo not drawn)", "growth inhibition": "7.25% (inactive)"},
      {"smiles": "Cc1ccc(-n2c(=S)[nH]c3ccccc3c2=O)cc1", "growth inhibition": "-8.7% (inactive)"},
      {"smiles": "O=c1c2ccccc2[nH]c(=S)n1-c1cccc(Cl)c1", "growth inhibition": "44.2% (inactive)"},
      {"smiles": "Brc1ccc(C[N+]23CCN(CC2)CC3)cc1", "growth inhibition": "-14.2% (inactive)"},
      {"smiles": "Cc1ccc(-c2cc(Cl)c3cc(S(=O)(=O)F)ccc3n2)cc1", "growth inhibition": "-4% (inactive)"},
      {"smiles": "C/C=C1\\CN2CCC1CC2C(O)c1ccnc2ccc(O)cc12", "note": "(stereo not drawn)", "growth inhibition": "-3.6% (inactive)"},
      {"smiles": "Cc1cccc(-c2cc(Cl)c3cc(S(=O)(=O)F)ccc3n2)c1", "growth inhibition": "-1.1% (inactive)"},
      {"smiles": "CSC(=S)NNC(=O)c1cccc(S(=O)(=O)F)c1", "growth inhibition": "-2.95% (inactive)"},
      {"smiles": "O=c1c2ccc(Cl)cc2[nH]c(=S)n1-c1ccc(Cl)cc1", "growth inhibition": "10.1% (inactive)"},
      {"smiles": "CN(C)CCNc1nc2c(no[n+]2[O-])c2ccccc12", "growth inhibition": "-28.9% (inactive)"},
      {"smiles": "Cc1cc(N)ccc1N", "growth inhibition": "7.15% (inactive)"}
    ]},
    {"assay": "NCI Yeast Anticancer Drug Screen. Data for the mec2-1 strain (AID 157)", "details": "S. cerevisiae mec2-1 strain, at 50.0 µM, active compounds read high", "method_in_brief": "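Compounds were applied to mec2-1 yeast cells. Their growth was then compared with that of vehicle-treated cultures to give growth inhibition.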", "values": [
      {"smiles": "CCOC(=O)c1ccc2nc(-c3ccc(S(=O)(=O)F)cc3)cc(Cl)c2c1", "growth inhibition": "-9.95% (inactive)"},
      {"smiles": "CN1CCN(c2ccc(Cl)cc2)CC1", "growth inhibition": "-17.6% (inactive)"},
      {"smiles": "CCCOP(=O)(CCl)OCCC", "growth inhibition": "-5.05% (inactive)"},
      {"smiles": "CC(Cc1ccccc1)N(C)CC1C(=O)C2CCC1C2", "note": "(stereo not drawn)", "growth inhibition": "-12.6% (inactive)"},
      {"smiles": "Cc1ccc(-n2c(=S)[nH]c3ccccc3c2=O)cc1F", "growth inhibition": "-25.9% (inactive)"},
      {"smiles": "N#CC(C#N)=Cc1ccc(F)cc1", "growth inhibition": "5% (inactive)"},
      {"smiles": "C[N+](C)(C)CC1CCCC(C[N+](C)(C)C)C1=NO", "note": "(stereo not drawn)", "growth inhibition": "12.1% (inactive)"},
      {"smiles": "COc1ccccc1NC1=NCCS1", "growth inhibition": "-12.9% (inactive)"},
      {"smiles": "COc1ccc(-n2c(=S)[nH]c3ccccc3c2=O)cc1", "growth inhibition": "-9.7% (inactive)"},
      {"smiles": "Clc1cccc(NC2=NCCS2)c1", "growth inhibition": "-32.6% (inactive)"},
      {"smiles": "O=C1C(Cl)=C(Cl)C1(Cl)Cl", "growth inhibition": "-20.4% (inactive)"},
      {"smiles": "CC(C)=CC1CC(=[N+]=[N-])C(=O)C1(C)C", "note": "(stereo not drawn)", "growth inhibition": "7.1% (inactive)"},
      {"smiles": "CN1C2c3ccccc3C3C4c5ccccc5C(C31)C(C2[N+](=O)[O-])N4C", "note": "(stereo not drawn)", "growth inhibition": "-30.8% (inactive)"},
      {"smiles": "CNCCc1ccc(O)c(O)c1", "growth inhibition": "-13.2% (inactive)"},
      {"smiles": "NC(=O)NNc1ccc([N+](=O)[O-])cc1[N+](=O)[O-]", "growth inhibition": "-5.4% (inactive)"},
      {"smiles": "CC1NCCc2cc(O)c(O)cc21", "note": "(stereo not drawn)", "growth inhibition": "6.3% (inactive)"},
      {"smiles": "COc1cccc(N=C(N)N[N+](=O)[O-])c1", "growth inhibition": "-32% (inactive)"},
      {"smiles": "C[N+]1([O-])C2CCC1CC(OC(=O)C(O)c1ccccc1)C2", "note": "(stereo not drawn)", "growth inhibition": "-21.2% (inactive)"},
      {"smiles": "CC(C)NCCc1c[nH]c2ccccc12", "growth inhibition": "-7.15% (inactive)"},
      {"smiles": "O=C(CBr)OCCCS(=O)(=O)O", "growth inhibition": "-34.4% (inactive)"},
      {"smiles": "CC(Br)C(N)=O", "note": "(stereo not drawn)", "growth inhibition": "-17.8% (inactive)"},
      {"smiles": "O=C(/C=C/c1ccccc1)NCCc1cnc[nH]1", "growth inhibition": "1.55% (inactive)"},
      {"smiles": "C1CC[N+]2=C(C1)OCCC2", "growth inhibition": "-2.15% (inactive)"},
      {"smiles": "c1ccc2c(c1)O[As](O[As]1Oc3ccccc3O1)O2", "growth inhibition": "4.75% (inactive)"},
      {"smiles": "O=C(CBr)OCS(=O)(=O)O", "growth inhibition": "-31.6% (inactive)"},
      {"smiles": "NC(=NC1CCCCCCCCCCC1)N[N+](=O)[O-]", "growth inhibition": "9.6% (inactive)"},
      {"smiles": "O=C(CCN1CC=C(c2ccccc2)CC1)NCc1ccccc1", "growth inhibition": "-6.8% (inactive)"},
      {"smiles": "COc1ccc(C(=O)OC2CC3CCC(C2)N3)cc1OC", "note": "(stereo not drawn)", "growth inhibition": "-19.8% (inactive)"},
      {"smiles": "Cc1ccc(-n2c(=S)[nH]c3ccccc3c2=O)cc1", "growth inhibition": "-7.95% (inactive)"},
      {"smiles": "O=c1c2ccccc2[nH]c(=S)n1-c1cccc(Cl)c1", "growth inhibition": "16.1% (inactive)"},
      {"smiles": "Brc1ccc(C[N+]23CCN(CC2)CC3)cc1", "growth inhibition": "-35.1% (inactive)"},
      {"smiles": "Cc1ccc(-c2cc(Cl)c3cc(S(=O)(=O)F)ccc3n2)cc1", "growth inhibition": "-16.6% (inactive)"},
      {"smiles": "C/C=C1\\CN2CCC1CC2C(O)c1ccnc2ccc(O)cc12", "note": "(stereo not drawn)", "growth inhibition": "-13.7% (inactive)"},
      {"smiles": "Cc1cccc(-c2cc(Cl)c3cc(S(=O)(=O)F)ccc3n2)c1", "growth inhibition": "-25.4% (inactive)"},
      {"smiles": "CSC(=S)NNC(=O)c1cccc(S(=O)(=O)F)c1", "growth inhibition": "-8.8% (inactive)"},
      {"smiles": "O=c1c2ccc(Cl)cc2[nH]c(=S)n1-c1ccc(Cl)cc1", "growth inhibition": "-9.25% (inactive)"},
      {"smiles": "CN(C)CCNc1nc2c(no[n+]2[O-])c2ccccc12", "growth inhibition": "-24.8% (inactive)"},
      {"smiles": "Cc1cc(N)ccc1N", "growth inhibition": "11.2% (inactive)"}
    ]}
  ]
}
